Structures are written as SMILES. Records with an inconclusive call do not appear. Where a call stands in place of a potency, no number is given. Active and inactive are the calls of the source. Unless noted, calls follow the shape of the dose curve; as a rule, active = well fitted curve in the direction sought with a large enough effect; inconclusive = small, poorly fitted or top-dose-only effect, or another doubt; inactive = no such curve, though single readings can be large; an effect the other way counts as inactive or inconclusive.

Assay [1] has as its target Mitogen-activated protein kinase 10 (Mus musculus) (UniProt Q61831). In words: JNK3 AlphaScreen Assay (AID 530; active = well fitted curve in either direction with a large enough effect, not every such curve was filed as active;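 also: kinase came from lysate of stimulated human HepG2 cells; signal reports phosphorylation of biotinylated GST-cJun 1-79 at Ser73 with 10 µM ATP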). The note with it: JNK3 lysate, c-Jun phosphorylation; series mostly up to 57.1 µM. In a few lines: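 HepG2 lysate (IL-1b/TNFa pre-activated) + biotin-GST-cJun 1-79 + anti-pSer73 cJun; cpd titration, 15 min RT; ATP 10 uM start; Tris pH 7.6, MgCl2, DTT, vanadate; beads in EDTA buffer; AlphaScreen.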

The target of assay [2] is Cytochrome P450 3A4 (Homo sapiens) (UniProt P08684). In words: qHTS Assay for Inhibitors and Substrates of Cytochrome P450 3A4 (AID 884). Also: potency is read from the fitted curve at half-maximal effect; nearly all actives have a fitted effect of over 50% in size. The note with it: recombinant CYP3A4, Luciferin-PPXE luminescence; series mostly up to 57.1 µM. In outline: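 Luminescent readout of luciferin produced by CYP3A4 (20 nM) dealkylation of Luciferin-PPXE, 25 uM (its KM). NADPH-driven reaction ran 60 min at RT after 10 min compound preincubation; data scaled to 57 uM ketoconazole as 100% inhibition.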
Cytochrome P450 3A4 (Homo sapiens), sequence (P08684 whole entry, looked up): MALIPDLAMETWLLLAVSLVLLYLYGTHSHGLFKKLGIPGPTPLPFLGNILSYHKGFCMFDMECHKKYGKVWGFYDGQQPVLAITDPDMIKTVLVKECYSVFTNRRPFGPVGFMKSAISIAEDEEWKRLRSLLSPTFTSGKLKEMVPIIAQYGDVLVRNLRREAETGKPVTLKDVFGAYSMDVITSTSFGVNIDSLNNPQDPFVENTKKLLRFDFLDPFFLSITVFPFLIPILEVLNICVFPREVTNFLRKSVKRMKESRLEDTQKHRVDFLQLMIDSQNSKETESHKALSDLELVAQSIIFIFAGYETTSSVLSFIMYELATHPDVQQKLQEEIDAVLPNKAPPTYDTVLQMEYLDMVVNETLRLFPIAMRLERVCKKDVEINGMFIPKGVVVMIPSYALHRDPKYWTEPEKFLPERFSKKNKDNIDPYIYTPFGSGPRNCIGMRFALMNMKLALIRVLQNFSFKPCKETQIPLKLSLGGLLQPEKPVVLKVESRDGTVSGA

Assay [3] shares this target. In words: qHTS Assay for Activators of Cytochrome P450 3A4 (AID 885). Also: nearly all actives have a fitted effect of over 65% in size. The note with it: recombinant CYP3A4, Luciferin-PPXE luminescence, 60 min; series mostly up to 57.1 µM. In outline:
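Using 20nM recombinant human CYP3A4 in potassium phosphate (200mM), substrate Luciferin-PPXE at 25uM, luminescent luciferin detection followed a 60-min RT NADPH reaction; data scaled to 57 uM ketoconazole.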
(In general: Quantitative high-throughput screening tests each substance at several concentrations.)

For the molecule `CC(=O)N1CC=CC1(CC(C)C)C(=O)NCc1cc(F)cc(C(F)(F)F)c1` (configuration not stated), the molecule was called inactive in assay [1]. Further, the Potency in assay [2] was 12.6 µM (active). Besides, in assay [3], the Potency result is “inactive”.
In the case of `CCCCCCN(C(=O)CCCCCN1C(=O)NC(c2cccc([N+](=O)[O-])c2)C(C(=O)OCc2ccccc2)=C1C)C(C(=O)NCCCC)c1ccc(OCC(=O)OC)c(C(=O)OC)c1` (configuration not stated), the result in assay [1] was inactive. Also, in assay [2], the Potency is 3.16 µM (active). The Potency entry in assay [3] is “inactive”.
For the molecule `COC(=O)c1ccc(C(/C=C/[C@@H](C)C(=O)NCc2ccccc2)NC(=O)OCc2ccccc2)cc1` (some centres not stated), in assay [1], the molecule was classed as inactive. In addition, in assay [2], the Potency was 5.01 µM (active). Also, the Potency result in assay [3] was “inactive”.
Regarding `CN(C)C(=O)[C@]1(C)C[C@H]1[C@H](NC(=O)CNC(=O)[C@@H]1CCCN1C(=O)[C@]1(C)C[C@H]1[C@H](NC(=O)OCc1ccccc1)c1ccccc1)c1ccccc1`, the result in assay [1] was inactive. Besides, the Potency in assay [2] was 0.398 µM (active). In assay [3], the Potency result is “inactive”.
Turning to `CC1(C)OCC(CSC2=C(SCC3COC(C)(C)O3)C(=O)c3ncccc3C2=O)O1` (configuration not stated), the result in assay [1] was inactive. For the same molecule, the Potency in assay [2] was 15.8 µM (active). Also, the Potency result in assay [3] was “inactive”.
As to `C[C@]1(C(=O)NCCCNc2ncc(C(F)(F)F)cc2Cl)C=C[C@@H](Cc2ccccc2)N1C(=O)c1ccccc1`, the outcome in assay [1] was inactive. Also, the Potency in assay [2] was 3.16 µM (active). Further, the Potency entry in assay [3] is “inactive”.
Take `COC(=O)c1ccc(C(NC(=O)OCc2ccccc2)/C(=C/[C@@H](C)C(=O)N(C)Cc2ccccc2)c2cccnc2)cc1` (some centres not stated): in assay [1], the result was inactive. Besides, the Potency in assay [2] is 2 µM (active). In assay [3], the Potency entry is “inactive”.
Turning to `CC(=O)N1C2(C=CC1(C)C(=O)NCCN1CCOCC1)CCCCC2` (configuration not stated), the call in assay [1] was inactive. In addition, in assay [2], the Potency is 10 µM (active). Besides, in assay [3], the Potency entry was “inactive”.
Regarding `CC(=O)N1[C@H](C)C=C[C@]1(Cc1ccccc1)C(=O)NCc1ccc(C)o1`, in assay [1], the call was inactive. In addition, in assay [2], the Potency is 5.01 µM (active). The Potency entry in assay [3] is “inactive”.

Source of the values: PubChem BioAssay (NCATS).
